The text below walks through data of PubChem BioAssay.

The source made the active and inactive calls. Unless noted, no stated cut-off is given here; in the data, active means inhibition above about 42%; inactive means the rest.

Usually inhibition stands for the change of the read-out against control, counted positive when it falls.

Tested on in the first assay: not listed separately
Description: StAR promoter reporter inhibitors, counter-screen for LRH-1 inverse agonist project, cell-based, luminescence, high throughput (AID 651611; in the data active means inhibition above about 28%). The settings on record: StAR promoter luciferase reporter counterscreen, at 3.6 µM, stronger effect = higher value. In general terms: A counterscreen serves to expose hits that act by an unwanted route or on another target.
Consider `Cc1ccc(/C=C/c2ccc(N(C)C)cc2)[n+](C)c1`, for which the inhibition was 41.5% (active).
With `CCCCCCCC[n+]1cccc2c3ccccc3ccc21`, the inhibition is 77% (active).
Still for that read-out and setting: next, `N=c1c2c(-c3ccccc3)c(-c3ccccc3)n(Cc3ccccc3)c2ncn1CCO`: 57.2% (active).
For `COc1ccc(Nc2ncnc3ccc(Br)cc23)c(OC)c1`, the inhibition was 86% (active).
Consider `O=C(N/N=C/c1sc(N2CCOCC2)nc1-c1ccccc1)c1cccc(S(=O)(=O)N2CCOCC2)c1`, for which the inhibition is 69.9% (active).
`OCC1OC(n2cnc3c(NCc4ccccc4O)ncnc32)C(O)C1O` (stereo not given): the inhibition was 87.5% (active).
Same read-out and setting: the value for `CCn1c(C)cc(C(=O)COC(=O)c2ccccc2[N+](=O)[O-])c1C` was 83.5% (active); that for `CCC(C)(C)c1ccc(OCCCC[n+]2cccc(C)c2C)c(C(C)(C)CC)c1` was 58% (active).
On the same count and under the same terms, next, `CC(C)(C)c1ccc(Oc2ccc(N)cc2)cc1`: 71.2% (active); `COc1ccccc1C(=O)Nc1nc2ccccc2s1`: 85.9% (active).
Regarding `COc1cccc(/C=N/NC(=O)c2c(C)nc3ccc(Cl)cn23)c1O`, the inhibition is 86.7% (active).
With `C=CCn1c(C)cc(C2=NNC(=NCC)SC2)c1C`, the inhibition is 82.1% (active).
On to `COc1cccc(Cn2c(NCc3cccnc3)nc3c2c(=O)n(C)c(=O)n3C)c1`, for which the inhibition is 59.4% (active).
As for `NC(=S)NN=Cc1nccc2c(C(F)(F)F)cccc12`, the inhibition is 89.7% (active).
As for `Cc1ccsc1C(=O)OCC(=O)c1cc(C)n(CC2CCCO2)c1C` (stereo not given), the inhibition was 66.9% (active).
With `CC(C)CC(=NNC(=O)c1ccncc1)c1cc(Cl)ccc1O`, the inhibition is 88.6% (active).
With `CN(C)c1ccc(/C=C/c2ccc3c4ccccc4ccc3[n+]2-c2ccccc2)cc1`, the inhibition is 71.9% (active).
The same measure, in the same setting: next, `Cc1cccn2c(=O)c3cc(C(=O)NCCN4CCOCC4)c(=N)n(Cc4ccc(F)cc4)c3nc12`: 45.4% (active).
For the compound `O=C(Nc1ccon1)c1nc[nH]c1C(=O)NCc1ccccc1`, the inhibition was 50.5% (active).
On to `CC(=NNC(=S)Nc1cccc(C)c1)c1ccccn1`, for which the inhibition is 85.1% (active).
In the case of `Cc1[nH]c(=O)c(C(=O)/C=C/c2ccccc2)c2c1CCCC2`, the inhibition is 54.4% (active).
`COC(=O)C12OCC34C(CC5C(C)=C(O)C(=O)CC5(C)C3C(O)C1O)OC(=O)C(OC(=O)C=C(C)C)C24` (stereo not given): the inhibition is 96.9% (active).
Consider `CCCCCCn1c2c(c(=N)c3c1CCC3)CCC2`, for which the inhibition was 68.7% (active).
With `COc1ccc(CCNc2ncnc3c2oc2ccccc23)cc1OC`, the inhibition was 34.5% (active).
For the compound `O=C(c1ccccc1)c1c2c(cc3sc4ccccc4[n+]13)-c1cccc3cccc-2c13`, the inhibition is 47.8% (active).
On to `OCCCNc1nccc(-c2cc(Nc3cccc(Cl)c3)ncn2)n1`, for which the inhibition is 88.5% (active).
On to `O=c1c2ccccc2sc2ccc(C#CC3(O)CCCCC3)cc12`, for which the inhibition is 84.3% (active).
Take `COc1ccc(-c2oc3ccc(N4CCOCC4)cc3c2C#CCO)cc1`: the inhibition is 54.3% (active).
For the compound `CC[C@H]1CN2CCc3cc(OC)c(OC)cc3[C@@H]2C[C@@H]1C[C@H]1NCCc2cc(OC)c(OC)cc21`, the inhibition is 94.6% (active).
On to `CC(=O)NC(c1ccc(Cl)cc1)c1ccc2cccnc2c1O` (stereo not given), for which the inhibition is 89.2% (active).

For another assay, the target named is Nuclear receptor subfamily 5 group A member 2 (Homo sapiens) (UniProt O00482). Description: NR5A2 activity suppression in reporter cells – cell-based, luminescence, confirmation (AID 651613).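 Further: HEK293T cells co-transfected with LRH-1 and StAR promoter luciferase reporter; 0% = vehicle wells and 100% = parental cells lacking receptor.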 The settings on record: cell-based LRH-1 luciferase reporter, inverse agonism; at 3.6 µM; stronger effect = higher value.
Sequence of Nuclear receptor subfamily 5 group A member 2 (Homo sapiens) (O00482 whole entry, looked up): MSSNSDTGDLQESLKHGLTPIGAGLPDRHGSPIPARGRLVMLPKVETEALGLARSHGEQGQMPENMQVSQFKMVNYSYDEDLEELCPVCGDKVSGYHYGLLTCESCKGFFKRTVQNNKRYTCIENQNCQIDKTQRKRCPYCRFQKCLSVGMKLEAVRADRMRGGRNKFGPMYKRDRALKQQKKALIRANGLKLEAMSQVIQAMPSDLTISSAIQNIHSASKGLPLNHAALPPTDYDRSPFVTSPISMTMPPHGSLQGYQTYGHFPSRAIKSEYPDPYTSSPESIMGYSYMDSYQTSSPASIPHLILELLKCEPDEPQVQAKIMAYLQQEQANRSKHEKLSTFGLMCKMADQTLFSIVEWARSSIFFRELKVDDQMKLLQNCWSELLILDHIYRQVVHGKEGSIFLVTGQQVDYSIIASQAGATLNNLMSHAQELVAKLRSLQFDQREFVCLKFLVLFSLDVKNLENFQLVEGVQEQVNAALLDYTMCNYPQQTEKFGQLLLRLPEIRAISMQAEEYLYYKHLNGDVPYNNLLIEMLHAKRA
For `Cc1ccc(/C=C/c2ccc(N(C)C)cc2)[n+](C)c1`, the inhibition was 78.5% (active).
Take `CCCCCCCC[n+]1cccc2c3ccccc3ccc21`: the inhibition was 107% (active).
For the compound `N=c1c2c(-c3ccccc3)c(-c3ccccc3)n(Cc3ccccc3)c2ncn1CCO`, the inhibition is 71.5% (active).
In the case of `COc1ccc(Nc2ncnc3ccc(Br)cc23)c(OC)c1`, the inhibition was 47.3% (active).
As to `O=C(N/N=C/c1sc(N2CCOCC2)nc1-c1ccccc1)c1cccc(S(=O)(=O)N2CCOCC2)c1`, the inhibition was 100% (active).
The same measure, in the same setting: the value for `OCC1OC(n2cnc3c(NCc4ccccc4O)ncnc32)C(O)C1O` (stereo not given) was 102% (active); that for `CCn1c(C)cc(C(=O)COC(=O)c2ccccc2[N+](=O)[O-])c1C` was 83.8% (active); that for `CCC(C)(C)c1ccc(OCCCC[n+]2cccc(C)c2C)c(C(C)(C)CC)c1` was 88.1% (active).
Still for that read-out and setting: next, `CC(C)(C)c1ccc(Oc2ccc(N)cc2)cc1`: 88.6% (active).
As for `COc1ccccc1C(=O)Nc1nc2ccccc2s1`, the inhibition is 86.4% (active).
Same read-out and setting: the value for `COc1cccc(/C=N/NC(=O)c2c(C)nc3ccc(Cl)cn23)c1O` was 102% (active); that for `C=CCn1c(C)cc(C2=NNC(=NCC)SC2)c1C` was 75.7% (active).
As for `COc1cccc(Cn2c(NCc3cccnc3)nc3c2c(=O)n(C)c(=O)n3C)c1`, the inhibition was 55.5% (active).
`NC(=S)NN=Cc1nccc2c(C(F)(F)F)cccc12`: the inhibition was 100% (active).
Still for that read-out and setting: next, `Cc1ccsc1C(=O)OCC(=O)c1cc(C)n(CC2CCCO2)c1C` (stereo not given): 15.3% (inactive).
As for `CC(C)CC(=NNC(=O)c1ccncc1)c1cc(Cl)ccc1O`, the inhibition is 101% (active).
For `CN(C)c1ccc(/C=C/c2ccc3c4ccccc4ccc3[n+]2-c2ccccc2)cc1`, the inhibition is 104% (active).
The same measure, in the same setting: next, `Cc1cccn2c(=O)c3cc(C(=O)NCCN4CCOCC4)c(=N)n(Cc4ccc(F)cc4)c3nc12`: 73.9% (active).
On to `O=C(Nc1ccon1)c1nc[nH]c1C(=O)NCc1ccccc1`, for which the inhibition is 58.4% (active).
On to `CC(=NNC(=S)Nc1cccc(C)c1)c1ccccn1`, for which the inhibition is 99.3% (active).
Consider `Cc1[nH]c(=O)c(C(=O)/C=C/c2ccccc2)c2c1CCCC2`, for which the inhibition was 71.7% (active).
As for `COC(=O)C12OCC34C(CC5C(C)=C(O)C(=O)CC5(C)C3C(O)C1O)OC(=O)C(OC(=O)C=C(C)C)C24` (stereo not given), the inhibition is 110% (active).
On the same count and under the same terms, next, `CCCCCCn1c2c(c(=N)c3c1CCC3)CCC2`: 110% (active); `COc1ccc(CCNc2ncnc3c2oc2ccccc23)cc1OC`: 51.8% (active).
With `O=C(c1ccccc1)c1c2c(cc3sc4ccccc4[n+]13)-c1cccc3cccc-2c13`, the inhibition was 99.3% (active).
For the compound `OCCCNc1nccc(-c2cc(Nc3cccc(Cl)c3)ncn2)n1`, the inhibition is 108% (active).
For `O=c1c2ccccc2sc2ccc(C#CC3(O)CCCCC3)cc12`, the inhibition is 56% (active).
With `COc1ccc(-c2oc3ccc(N4CCOCC4)cc3c2C#CCO)cc1`, the inhibition is 55.7% (active).
Still for that read-out and setting: the value for `CC[C@H]1CN2CCc3cc(OC)c(OC)cc3[C@@H]2C[C@@H]1C[C@H]1NCCc2cc(OC)c(OC)cc21` was 109% (active).
Consider `CC(=O)NC(c1ccc(Cl)cc1)c1ccc2cccnc2c1O` (stereo not given), for which the inhibition was 104% (active).
